From PubChem BioAssay
ANO1 block – blocks the mouse calcium-activated chloride channel TMEM16A; Q8BHY3; HEK293 TMEM16A/YFP iodide influx fluorescence, ionomycin; normalized B-score (activity score, 25-100; higher = stronger inhibition) at 10 µM; 310,000 tested, 1.2% active;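 active = ratio plate-corrected score three or more library SD toward inhibition, starting fluorescence score within five deviations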;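 also: score derived from kinetic fluorescence span divided by baseline fluorescence per well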
M1 ag parental – counter-screen for M1 agonists: effect in parental CHO-K1 cells. Fluo-8 calcium fluorescence; scaled to maximal ATP response, vehicle zero. activation, % at 3 µM. 360,000 tested, 0.48% active; in the data active = activation above about 15%;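 also: untransfected CHO-K1 host cells lacking M1 receptor as counterscreen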
CHO-K1 Ca antag – counter-screen for M1 antagonists: effect in parental CHO-K1 cells; 360,000 tested, 0.6% active; inhibition, % at 3 µM; ATP-induced calcium, Fluo-8 fluorescence;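 active = inhibition above a per-plate cutoff, the plate's mean sample inhibition plus 3 SD, cut at about 24% in these data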
CHO-K1 Ca PAM – counter-screen for M1 PAMs: effect in parental CHO-K1 cells; ATP EC20, Fluo-8 calcium fluorescence; 0% at ATP EC20, 100% at ATP max; activation, % at 3 µM; AID 602247; 360,000 tested, 0.02% active;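 active = activation above the run cutoff, the mean activation of all test compounds plus 3 SD, cut at about 40% in these data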;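 also: peak over basal fluorescence ratio in a 140 s read after ATP addition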
NTR1 agonist – agonists of human neurotensin receptor NTR1 | 330,000 tested, 0.17% active | NTR1-U2OS beta-arrestin-GFP spot imaging, agonist mode | activation, % at 20 µM | AID 493036;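 active = activation at or above 40% of the spot to cytoplasm intensity ratio, with at least 20 cells analyzed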
Target sequence (P30989 whole entry, looked up): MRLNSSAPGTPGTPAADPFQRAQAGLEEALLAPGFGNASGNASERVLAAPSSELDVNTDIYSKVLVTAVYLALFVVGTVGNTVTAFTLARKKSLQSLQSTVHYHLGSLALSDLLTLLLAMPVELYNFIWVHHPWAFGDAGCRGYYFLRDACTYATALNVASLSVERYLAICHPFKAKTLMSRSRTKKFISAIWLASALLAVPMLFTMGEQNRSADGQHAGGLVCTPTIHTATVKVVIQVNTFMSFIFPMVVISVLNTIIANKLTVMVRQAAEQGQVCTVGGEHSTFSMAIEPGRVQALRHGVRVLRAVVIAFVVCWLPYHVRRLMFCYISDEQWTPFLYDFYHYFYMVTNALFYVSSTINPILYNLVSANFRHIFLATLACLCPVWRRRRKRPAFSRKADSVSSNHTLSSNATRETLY
TMEM16A act – activates or potentiates the mouse TMEM16A chloride channel; B-score at 10 µM; Q8BHY3; 340,000 tested, 0.3% active; HEK293 TMEM16A/YFP-H148Q/I152L, iodide quench fluorescence; active compounds read low; AID 623877;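 active = fluorescence-ratio B-score plate-corrected deviation score at least 3 library SD below zero, with starting fluorescence score within 5 deviations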;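 also: channel opened by trigger with iodide after compound preincubation; score built on the fluorescence ratio of max minus min over baseline; more negative score means more quench and so TMEM16A activation or potentiation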
TMEM16A reconf – reconfirmed blocker of mouse TMEM16A calcium-activated chloride channel. shares compounds with ANO1 block. HEK293 TMEM16A/YFP-H148Q, iodide quench fluorescence; ionomycin added to raise cell calcium. inhibition, % at 10 µM. 2,300 tested, 39% active. AID 652189;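 active = mean duplicate percent inhibition, scaled so buffer wells are 0 and the reference blocker 100, over three buffer SD above buffer mean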
TMEM16A Ca cntr – alters calcium mobilization in TMEM16A HEK293 cells, counter-screen. calcium response (% of ionomycin), % at 10 µM. shares compounds with ANO1 block. 2,300 tested, 2% active. TMEM16A/YFP HEK293, Fluo4 calcium mobilization;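 active = duplicate-averaged calcium signal over 20% of the ionomycin maximum, relative to buffer baseline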;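 also: each well's signal is peak minus trough fluorescence divided by its pre-addition baseline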
YFP-HEK293 quench – acts in parental YFP-HEK293 cells lacking TMEM16A, counter-screen | iodide YFP quench, ionomycin | shares compounds with ANO1 block | 2,300 tested, under 10 active | YFP ratio F(max-min)/F0 at 10 µM;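 active = yellow fluorescent protein signal ratio exceeding the buffer control mean by over 5 SD of those controls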;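 also: ratio is mean of duplicate wells from kinetic YFP trace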
ClC-1 rat inh – blocks the rat ClC-1 voltage-dependent chloride channel. shares compounds with ANO1 block. ratio percent, % at 10 µM. CHO ClC-1-YFP, iodide influx fluorescence quench; iodide control reads 0, buffer control 100. 2,300 tested, under 10 active;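 active = duplicate-mean ratio percent above the mean of iodide-only control wells, which defines zero, plus 5 of their SD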;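 also: higher percent means stronger block of ClC-1 iodide influx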
A number is an active result. Compounds with a hit are over-represented: about 2.2% of the library has one in this group of screens.

What do the screens show for `COc1ccc(C(=O)NCCN2CCC(n3c(=O)[nH]c4ccccc43)CC2)cc1F`?
M1 ag parental: inactive; CHO-K1 Ca antag: inactive; CHO-K1 Ca PAM: inactive

Results for COC(=O)C1CCN(C2CN(Cc3ccc(F)cc3)S(=O)(=O)C2)CC1 (stereo not given) ?
M1 ag parental: inactive; CHO-K1 Ca antag: inactive; CHO-K1 Ca PAM: inactive

What do the screens show for `c1ccc2[nH]c(CSc3ncnc4c3oc3ccccc34)nc2c1`?
ANO1 block: 100; M1 ag parental: inactive; CHO-K1 Ca antag: inactive; CHO-K1 Ca PAM: inactive; NTR1 agonist: inactive; TMEM16A act: inactive; TMEM16A reconf: 21.5%; TMEM16A Ca cntr: inactive; YFP-HEK293 quench: inactive; ClC-1 rat inh: inactive

What do the screens show for `N#CC1=C(N)NC(SCC(=O)O)=C(C#N)C12CCCC2`?
ANO1 block: inactive; M1 ag parental: inactive; CHO-K1 Ca antag: inactive; CHO-K1 Ca PAM: inactive; NTR1 agonist: inactive; TMEM16A act: inactive

How did CSc1nc2sc3c(c2c2nnnn12)CCCC3 do in these assays?
ANO1 block: 100; M1 ag parental: inactive; CHO-K1 Ca antag: inactive; CHO-K1 Ca PAM: inactive; NTR1 agonist: inactive; TMEM16A act: inactive; TMEM16A reconf: inactive; TMEM16A Ca cntr: inactive; YFP-HEK293 quench: inactive; ClC-1 rat inh: inactive

Results for O=S1(=O)CC(N2CC=CC2)CN1C1CCCCC1 (stereo not given) ?
M1 ag parental: inactive; CHO-K1 Ca antag: inactive; CHO-K1 Ca PAM: inactive

Results for CCC(C)CNC(=O)c1[nH]c(C(F)(F)F)nc1-c1ccccc1 (stereo not given) ?
M1 ag parental: inactive; CHO-K1 Ca antag: inactive; CHO-K1 Ca PAM: inactive

How did Cc1cccc(NC(=O)c2nc[nH]c2C(=O)NCCCCNC(=O)c2[nH]cnc2C(=O)Nc2cccc(C)c2)c1 do in these assays?
M1 ag parental: inactive; CHO-K1 Ca antag: inactive; CHO-K1 Ca PAM: inactive; NTR1 agonist: inactive; TMEM16A act: inactive

What do the screens show for `OC(c1cccc(Cl)c1)c1nc(-c2csc3ccccc23)cs1` (stereo not given)?
M1 ag parental: inactive; CHO-K1 Ca antag: inactive; CHO-K1 Ca PAM: inactive

What do the screens show for `O=C(NC(NC(=S)Nc1ccc(Cl)c(Cl)c1)C(Cl)(Cl)Cl)c1ccco1` (stereo not given)?
ANO1 block: 100; M1 ag parental: inactive; CHO-K1 Ca antag: 29; CHO-K1 Ca PAM: inactive; NTR1 agonist: inactive; TMEM16A act: inactive; TMEM16A reconf: 36%; TMEM16A Ca cntr: inactive; YFP-HEK293 quench: inactive; ClC-1 rat inh: inactive

Results for Cn1c(CNc2nc3ccccc3n2CCN2CCCCC2)nc2ccccc21 ?
ANO1 block: 25; M1 ag parental: inactive; CHO-K1 Ca antag: inactive; CHO-K1 Ca PAM: inactive; NTR1 agonist: inactive; TMEM16A act: inactive; TMEM16A reconf: inactive; TMEM16A Ca cntr: inactive; YFP-HEK293 quench: inactive; ClC-1 rat inh: inactive

How did CCS(=O)(=O)N1N=C(c2cccc(NS(C)(=O)=O)c2)CC1c1ccccc1 (stereo not given) do in these assays?
ANO1 block: inactive; M1 ag parental: inactive; CHO-K1 Ca antag: inactive; CHO-K1 Ca PAM: inactive; NTR1 agonist: inactive; TMEM16A act: inactive

Results for COc1ccc2nc(C)cc(SCC(=O)NNC(=O)COc3ccccc3)c2c1 ?
ANO1 block: inactive; M1 ag parental: inactive; CHO-K1 Ca antag: inactive; CHO-K1 Ca PAM: inactive; NTR1 agonist: inactive; TMEM16A act: inactive

Results for O=C(Nc1ccc2c(c1)OCCO2)C1CCC1 ?
ANO1 block: 100; M1 ag parental: inactive; CHO-K1 Ca antag: inactive; CHO-K1 Ca PAM: inactive; NTR1 agonist: inactive; TMEM16A act: inactive; TMEM16A reconf: inactive; TMEM16A Ca cntr: inactive; YFP-HEK293 quench: inactive; ClC-1 rat inh: inactive

How did COc1cccc(NS(=O)(=O)c2ccc3c(c2)CCN3C(C)=O)c1 do in these assays?
ANO1 block: inactive; M1 ag parental: inactive; CHO-K1 Ca antag: inactive; CHO-K1 Ca PAM: inactive; NTR1 agonist: inactive; TMEM16A act: inactive

Results for CCCOc1ccc(NC(=O)c2c(-c3ccccc3)noc2C)cc1 ?
ANO1 block: inactive; M1 ag parental: inactive; CHO-K1 Ca antag: inactive; CHO-K1 Ca PAM: inactive; NTR1 agonist: inactive; TMEM16A act: inactive

Results for COCc1c(C(=O)NCCc2ccc(OC(F)F)cc2)oc2ccccc12 ?
M1 ag parental: inactive; CHO-K1 Ca antag: inactive; CHO-K1 Ca PAM: inactive; NTR1 agonist: inactive; TMEM16A act: inactive

Results for CCOC(=O)c1ccc(-n2c(C)ccc2C)cc1 ?
ANO1 block: inactive; M1 ag parental: inactive; CHO-K1 Ca antag: inactive; CHO-K1 Ca PAM: inactive; NTR1 agonist: inactive; TMEM16A act: inactive

Results for O=c1cc(-c2ccccc2Cl)oc2c(NS(=O)(=O)c3cccs3)ccc(O)c12 ?
ANO1 block: 25; M1 ag parental: inactive; CHO-K1 Ca antag: inactive; CHO-K1 Ca PAM: inactive; NTR1 agonist: inactive; TMEM16A act: inactive; TMEM16A reconf: 27%; TMEM16A Ca cntr: inactive; YFP-HEK293 quench: inactive; ClC-1 rat inh: inactive

How did COc1ccccc1-c1c(C)nn2c(N3CCCCCC3)cc(C)nc12 do in these assays?
ANO1 block: 100; M1 ag parental: inactive; CHO-K1 Ca antag: inactive; CHO-K1 Ca PAM: inactive; NTR1 agonist: inactive; TMEM16A act: inactive; TMEM16A reconf: 34.0%; TMEM16A Ca cntr: inactive; YFP-HEK293 quench: inactive; ClC-1 rat inh: inactive

How did Cc1cc(C)c(OCC(=O)Nc2ccccc2N2CCOCC2)c(C)c1 do in these assays?
ANO1 block: 100; M1 ag parental: 17.1; CHO-K1 Ca antag: inactive; CHO-K1 Ca PAM: inactive; NTR1 agonist: inactive; TMEM16A act: inactive; TMEM16A reconf: 37.0%; TMEM16A Ca cntr: inactive; YFP-HEK293 quench: inactive; ClC-1 rat inh: inactive

What do the screens show for `NS(=O)(=O)c1ccc(NCc2ccccc2OCc2ccc(F)cc2)cc1`?
ANO1 block: 100; M1 ag parental: inactive; CHO-K1 Ca antag: inactive; CHO-K1 Ca PAM: inactive; NTR1 agonist: inactive; TMEM16A act: inactive; TMEM16A reconf: inactive; TMEM16A Ca cntr: inactive; YFP-HEK293 quench: inactive; ClC-1 rat inh: inactive
